Measurements: publication PMC12136788
Over roughly 24,000 sequences, “enrichment r” has its median near 0.99; the highest 2% begin near 3.7. This excerpt belongs to a sample that is enriched for the highest values.

T1: UNK ZnF1-3 (human, UniProt Q9C0B0 31-174)
T1 sequence: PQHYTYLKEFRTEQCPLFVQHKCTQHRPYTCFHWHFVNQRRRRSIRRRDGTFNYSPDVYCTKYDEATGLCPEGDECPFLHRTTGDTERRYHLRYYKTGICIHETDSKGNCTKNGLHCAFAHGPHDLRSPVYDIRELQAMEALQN

B1: chr1:59925254:59925255:+_ENSMUSG00000067336_ENSMUST00000087435|mus_hu|FALSE|FALSE (ssRNA)
RNA: GGGAGUUCUACAGUCCGACGAUCAUCUUGUUCUGAACAUGGAUUGCUGUUGUUGUUAUUGGAAUUAGUUCGGCCACCUUCUAGUGGCCGUUCCCUCCUGUCCACAAGACGAUCCAGAACACCUUCAUCAUGGCCAGCUUGUUGCAACAGAGGAUUGAGCAUCA
B2: chr4:101271765:101271766:+_ENSMUSG00000028528_ENSMUST00000094953|mus_mus|motif|central (ssRNA)
RNA: GGGAGUUCUACAGUCCGACGAUCAGACUUGGGUGACAAGUUGUAUACUGUGUAGUGGUCAAGAUGUCUGGAAUCCAAAAAGCGGCGGAUGUCAUCAACCUGAUUCCUGAAUCCUAUGUCAACACUAUCCACAGGAAAGGACAUCAACAGAGGAUUGAGCAUCA
B3: 5953805_5956048_782_CDS_ENSMUSG00000024833_ENSMUST00000025752|mouse|control|control (ssRNA)
RNA: GGGAGUUCUACAGUCCGACGAUCCAAGCCCUGUGCGGAGCCAAAGGUGGUCACCACUUCUCCCCGGUUGGUUCUGGAGGUGUAUUUCUGGGAGGGGGUAGCACUCGGGGAGAAACUUGACGGUGAGAGAAGCUGACGUGGGCUCAACAGAGGAUUGAGCAUCA
B4: chr2:39278355:39278356:-_ENSG00000115904_ENST00000402219|hu_mus|motif|central (ssRNA)
RNA: GGGAGUUCUACAGUCCGACGAUCACAGCUUCCUACUAAUGGGUGGGGACUGCCUUCAUCUGUCAUUUCUACAGUAUCUUCGGUAUGGCCCAGUAACUUUACACUAAGUUCAUGUAUAUCUACUAUACGACUGAAUAUGUUUUCCAACAGAGGAUUGAGCAUCA
B5: chr16:28827448:28827449:-_ENSMUSG00000051065_ENSMUST00000100023|mus_hu|FALSE|FALSE (ssRNA)
RNA: GGGAGUUCUACAGUCCGACGAUCAAAUAUCAGUAGUGGUGAAAGCUCAUAAGAAAAAAGACAAAAACAAAAUAAUAAAAAUAAUAGGAUAGAAUCGUUAAGCAUCAGAAAGAGAUUUGUUUCCCCAUACCCAUGAACAAAUUUCAACAGAGGAUUGAGCAUCA
B6: chrX:45232703:45232704:-_ENSMUSG00000031099_ENSMUST00000088973|mus_hu|FALSE|FALSE (ssRNA)
RNA: GGGAGUUCUACAGUCCGACGAUCAGAUGGGACCCAUCGUUUAAAUUCAUUCAUCCAGUUGUGUAAAGUAGACUUUGGAACUAAAACCAUGUGAGGUCCAGGAAUAUUUCGGUAGUGUUUCAGGUAACCAAGCAAAGCAAUUGUCAACAGAGGAUUGAGCAUCA
B7: chr17:27717376:27717377:-_ENSMUSG00000024213_ENSMUST00000025050|mus_mus|FALSE|FALSE (ssRNA)
RNA: GGGAGUUCUACAGUCCGACGAUCCACAGGACAGAUUUUUAGAAAGUUUCAUCGCACAUGGGUGUCUUUUAAUGAAAAAAAAAAAAAAAAUUCAGAGGAAAUAUCUGGCCAGGCCGGGACGAGACAAAUGGGAGUGCUUCGGAACAACAGAGGAUUGAGCAUCA
B8: chr14:49642940:49642941:-_ENSMUSG00000061244_ENSMUST00000162175|mus_mus|FALSE|FALSE (ssRNA)
RNA: GGGAGUUCUACAGUCCGACGAUCUAAAGCAUAAUCAAUAUGCUCAAUACAUAAAAAUUCCACAAGAAUGGUAAAAAUUCUAAAGGCAUUCCUUGGUAAAUCAGAAGGAUCAGAAAGCCUAUGACAUCUUUCAAAGGCUUGUUUCAACAGAGGAUUGAGCAUCA
B9: 24503659_24515395_812_3pUTR_ENSG00000112294_ENST00000357578|human|control|control (ssRNA)
RNA: GGGAGUUCUACAGUCCGACGAUCGCUCAGCCAGGGCCAGGGCGGAGAAGGGCGUGUCUUCGGCAGGCUUCACCACGACAGUACAGCCGGCUGCCAGGGCGGCCCCCACCUUCCGGGUGAUCAUGGCACUGGGGAAAUUCCACGCAACAGAGGAUUGAGCAUCA
B10: chr4:62795864:62795865:+_ENSMUSG00000028358_ENSMUST00000107415|mus_mus|FALSE|FALSE (ssRNA)
RNA: GGGAGUUCUACAGUCCGACGAUCGCCUCCCAGAAAUCACAUGUGAAAAGAAACCGAGUCCCCCAUAAGAUAAAAAAUUUGCUAAAGUAUUGUGAAAAAUGACGACAACAACAACAACAAAAUUGAGUGGAGAGUCAGCUAUGUCAACAGAGGAUUGAGCAUCA
B11: chr1:66485854:66485855:+_ENSMUSG00000015222_ENSMUST00000077355|mus_mus|FALSE|FALSE (ssRNA)
RNA: GGGAGUUCUACAGUCCGACGAUCCCUUUCAGAAUGUAUUGGAUAGCCUUCAGGCACAUGAAAGGUAAAAAUGCAAUUUAAAAAAUAAUAAUAAUACUCCAUGCAAAACAGAGCAGAGCGAAAAUAAUUGUCCGAUUGUAUCCACAACAGAGGAUUGAGCAUCA
B12: 1087333_1088580_755_CDS_ENSG00000067064_ENST00000381344|human|control|control (ssRNA)
RNA: GGGAGUUCUACAGUCCGACGAUCUACAUUCUUCCUCACCAACAAAAUGUAAUCAAUUUCAUGUUCACCCCAGAUACCAUCAGACUGAGCUUUGUAGUGAAUUCGUGUUAAAUAAUUAAUUUCUUCUGGAGGAACCUCUUCCAACAACAGAGGAUUGAGCAUCA
B13: chr1:40083102:40083103:+_ENSMUSG00000026074_ENSMUST00000163854|mus_hu|FALSE|FALSE (ssRNA)
RNA: GGGAGUUCUACAGUCCGACGAUCCAUGAAACAAAUUCUUUCUCAAGACAUUUAUUACAAAUGUCAUGAAUAUAUUCAUAAAGUAAAAUUGGUUUAAAAAAACAGAGAACAAGAGAGCAAGUGAGAAAACGAGAAAAGCCAGGACAACAGAGGAUUGAGCAUCA
B14: chr19:15271055:15271056:-_ENSG00000074181_ENST00000263388|hu_hu|motif|central (ssRNA)
RNA: GGGAGUUCUACAGUCCGACGAUCCAUAUAUAUAUUUUGUAAAAAAUAAUAAUAAUAAGUUUGUUUAAAUGAAUUUGUUUCGGUACAAAAUGUAAAAAAAAAAAGAAAAAUAAAAAUAAUAAUAAUUCAUUCAUGUCAGAGUGUCAACAGAGGAUUGAGCAUCA

molecular target: T1, UNK ZnF1-3; assay: nsRBNS (natural sequence RNA bind-n-seq); RBNS binding buffer (assumed for nsRBNS): 25 mM Tris pH 7.5, 150 mM KCl, 3 mM MgCl2, 0.01% Triton X-100, 500 ug/ml BSA, 20 U/ml SUPERase-In, 4 C; UNK is unkempt and MSI1 is Musashi-1; names of the RNAs are library labels; protein concentration not given here; high values mean tight binding

| Binder | binding signal |
| --- | --- |
| B1 | 0.391 enrichment R |
| B2 | 0.93 enrichment R |
| B3 | 1.38 enrichment R |
| B4 | 0.721 enrichment R |
| B5 | 8.38 enrichment R |
| B6 | 1.15 enrichment R |
| B7 | 4.44 enrichment R |
| B8 | 0.307 enrichment R |
| B9 | 1.27 enrichment R |
| B10 | 3.53 enrichment R |
| B11 | 5.46 enrichment R |
| B12 | 3.42 enrichment R |
| B13 | 2.12 enrichment R |
| B14 | 11.2 enrichment R |
